Assay results taken from PubChem BioAssay AID1645860 (Buhrlage Lab, Dana-Farber Cancer Institute and Novartis …, 2021).
The campaign covered roughly 47,000 compounds. About 2,500 (5.3%) were called active. The sample holds actives, similar compounds and a random draw of the others, so the mix is not that of the screen. Rule as the data show it: active = inhibition above about 30%; inactive = the rest.

Each compound was assayed against Ubiquitin carboxyl-terminal hydrolase 30 (Homo sapiens) (UniProt Q70CQ3) (assay: inhibitors of human USP30 deubiquitinase (AID 1645860)). Conditions: purified USP30, Ub-rhodamine cleavage fluorescence; at 25 µM; hits give high values.
Sequence of Ubiquitin carboxyl-terminal hydrolase 30 (Homo sapiens) (Q70CQ3 whole entry, looked up): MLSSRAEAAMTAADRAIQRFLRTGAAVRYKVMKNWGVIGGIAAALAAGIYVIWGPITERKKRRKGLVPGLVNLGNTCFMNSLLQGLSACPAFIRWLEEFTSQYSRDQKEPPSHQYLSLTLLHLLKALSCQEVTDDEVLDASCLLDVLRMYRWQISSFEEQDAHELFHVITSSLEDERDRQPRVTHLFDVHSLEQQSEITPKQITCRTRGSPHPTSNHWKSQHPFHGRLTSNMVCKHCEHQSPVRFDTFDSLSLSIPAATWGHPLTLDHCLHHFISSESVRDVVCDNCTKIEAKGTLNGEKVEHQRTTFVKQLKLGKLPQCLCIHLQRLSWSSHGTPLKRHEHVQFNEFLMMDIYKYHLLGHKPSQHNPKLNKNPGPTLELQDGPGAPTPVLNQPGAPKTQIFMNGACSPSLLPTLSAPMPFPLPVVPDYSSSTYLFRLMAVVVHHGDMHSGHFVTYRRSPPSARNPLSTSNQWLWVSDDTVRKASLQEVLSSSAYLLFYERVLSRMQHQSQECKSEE

inhibition, inactive:
Cc1noc(-c2cccn2Cc2ccc(F)cc2)n1 -50.7%
COc1ccc(CCNC(=O)[C@@H](NC(=O)[C@@H]2Cc3c([nH]c4ccccc34)C3c4ccccc4C(=O)N32)C(C)C)cc1 (some centres not stated) -104%
O=C(c1nc(-c2cnccn2)no1)N1CCN(c2ccccc2F)CC1 -11.4%
Cn1nc(C(=O)Nc2ccc(F)cc2)c(=O)c2ccccc21 -0.148%
CCOc1nc2cccnc2n(CC(=O)Nc2ccc(F)cc2F)c1=O -13%
O=C(C1CCCCC1)N1CCCC(c2ccnc3ncnn23)C1 (configuration not stated) 21.7%
CC(=O)N1C[C@H]2C3(CCN(C(=O)c4ccccc4)CC3)CC[C@@]2(C(=O)N(C)C)C1 25.8%
Cc1ccc2c(=O)cc(CN(C)Cc3ccc(F)cc3)[nH]c2c1C -7.81%
CC(=O)c1cccc(Nc2c(C(=O)N3CCCC3)cnc3nc(C)ccc23)c1 -35.8%
CN(C)C(=O)C1CN(C(=O)c2n[nH]c3c2CCCC3)CC12CCOCC2 (configuration not stated) -5.3%
O=C(CN1CCN(CC(=O)Nc2ccc3c(c2)OCO3)CC1)Nc1ccc(F)cc1 -29.4%
O=c1ccc(-c2nc(-c3cnccn3)no2)cn1Cc1cccc(Br)c1 -4.12%
Cc1ccc(CNC(=O)c2ccc(-c3cncnc3)nc2)cc1C -42.8%
COc1ccc(CCC(=O)Nc2ccc3nc(N4CCOCC4)cc(C)c3c2)cc1 -2.1%
CCN1C(=O)CCc2cc(NC(=O)Cc3ccc(OC)c(Cl)c3)ccc21 -7.67%
CCCc1cc(=O)oc2cc(OC(=O)C3CCN(C(=O)c4ccc(Cl)cc4)CC3)ccc12 29.6%
CCN1CCCCC12Cc1ccccc1CN(S(C)(=O)=O)C2 (configuration not stated) 1.88%
CSc1ncnc2c1sc1nc(-c3ccccc3)c3c(c12)CC(C)(C)OC3 9.17%
COc1cccc(OCC(=O)N2CC(=O)Nc3ccccc32)c1 -14.6%
CCC(=O)Nc1ccc2c(c1)nc(CCN1CCN(c3ccccn3)CC1)n2C -16.8%
CC(C)c1noc2ncc(-c3nnc(C4CC4)o3)cc12 -9.16%
Cc1cc(=O)oc2c(C)c(OC(C)C(=O)NCc3ccncc3)ccc12 (configuration not stated) 6.63%
COc1ccccc1Nc1nc(-c2cnc(N3CCCC3)nc2C)cc(=O)[nH]1 23.2%
O=C(Nc1ccc(N2CCN(c3ccccc3)C2=O)nc1)c1ccc2c(c1)OCO2 -9.55%
Cc1cccc(NC(=O)c2ccc(N3CCC(C)CC3)c([N+](=O)[O-])c2)c1C -29.1%
COc1ccc(CNC(=O)c2cccc3cccnc23)cc1 -9.33%
COc1ccc2ccccc2c1S(=O)N1CCN(c2ccccc2F)CC1 (configuration not stated) 1.36%
O=C(CN1C(=O)c2cccnc2Sc2ccccc21)Nc1ccc(F)cc1F -96.8%
CCn1c(SCC(=O)Nc2ccc3c(c2)OCCO3)nnc1C(C)C 9.74%
O=C(Nc1cnc(N2CCCC2)nc1)c1ccco1 -2.69%
CN(CCc1ccccn1)CC(=O)N1CCc2ccccc21 -0.887%
COc1ccccc1NC(=O)NCc1cnn2ccccc12 14.1%
CC(C)(C)C(=O)N1CCC2(COCc3cnc(NCc4ccco4)nc32)C1 (configuration not stated) 2.12%
Cc1nc2cccnc2nc1C -39.7%
O=C(CCc1nnc2n(CCc3ccccc3)c(=O)c3ccccc3n12)NCCN1CCCC1 13.2%
Cc1ccc(CNC(=O)CCC(=O)N2Cc3cccn3-c3ccccc32)cc1 -82.9%
CCC(=O)c1ccc(OCC(=O)Nc2ccc3nc(C)sc3c2)cc1 -168%
CCN(CC)c1ccc(C2C3=C(CC(C)(C)CC3=O)Nc3ccccc3N2C(=O)Cc2ccccc2)cc1 (configuration not stated) -64.2%
COc1ccc(Cc2noc(C3(c4ccc(Cl)cc4)CCOCC3)n2)cc1 -0.175%
O=C(CC1(O)C(=O)N(Cc2cccc3ccccc23)c2ccccc21)c1cccc2ccccc12 (configuration not stated) 2.93%
Cc1ccc(Nc2nc(O)c(CC(=O)Nc3ccc(C(C)C)cc3)s2)cc1C 0.202%
CNc1nc(C2CCCN(C(=O)C3CCCCC3)C2)nc2c1CNCC2 (configuration not stated) -11.2%
CSc1cccc(NC(=O)CCc2ccc3nc[nH]c3c2)c1 -0.451%
COc1cccc(CNC(=O)C2(C)Oc3cccnc3N(C)C2=O)c1 (configuration not stated) -5.25%
CC(C)[C@H](NC(=O)N1CCn2c1nc1ccccc12)C(=O)NCCc1ccccc1 -9.82%
CCOC(=O)N1CCC(NC(=O)CCc2ccccc2)CC1 11.3%
Cc1ccc2c(c1)C(c1ccc(F)cc1)N(C(=O)CC1CCCCC1)CC(=O)N2 (configuration not stated) 26.9%
Cc1cccc(CN2CCN(CC(=O)NCCN3CCOCC3)C2=O)c1 -2.8%
O=C(NC1CCCCCC1)c1nc(Cn2cnc3ccccc3c2=O)no1 9.85%
Cc1cc2c(cc1S(=O)(=O)N1CCC(C(=O)N(C)Cc3ccco3)CC1)OCC(=O)N2 26.1%
CC(C(=O)N1c2ccccc2NC(=O)C1(C)C)N1CCCC1c1ccc2c(c1)OCCO2 (configuration not stated) -221%
O=C(NCc1ccccc1F)c1nnn(-c2ccccc2)n1 14.4%
Cc1c(C)n2c(SCC(=O)N(C)c3ccccc3)nnc2[nH]c1=O 6.75%
CC(NC(=O)c1ccc(S(=O)(=O)Nc2ccccc2)cc1)c1ccc(S(N)(=O)=O)cc1 (configuration not stated) 11.3%
CCOc1ccc(CC(=O)N2CCN(c3ccc(OC)nn3)CC2)cc1 -11.9%
COc1cccc(-c2cc3c(=O)n(Cc4nc(-c5ccccc5C)no4)ccn3n2)c1 -2.78%
COc1ccc(C2=CC(c3ccc(Cl)cc3)n3ncc(C(=O)Nc4ccccc4)c3N2)cc1 (configuration not stated) -15.7%
CCc1nc(-c2ccc(-n3cc(C(=O)NCc4nc5ccc(C)cc5[nH]4)c(C)n3)cc2)no1 8.95%
COc1cccc(-c2nnc(-c3ccc(-n4ccnc4)nc3)o2)c1 -12.7%
O=C(Nc1ccc(Cl)cc1F)c1cc(-c2ccccn2)n[nH]1 12.6%
COc1cc(Cl)ccc1-c1nc(-c2cccc(C(=O)N3CCCC3)c2)no1 16.1%
Cc1nc(-c2ccc(C)c(S(=O)(=O)NC3CCCC3)c2)cs1 -1.27%
CCN(C(=O)COc1cccnc1[N+](=O)[O-])c1ccccc1 -14.2%
O=C(CSc1ncnc2c1oc1ccccc12)NC1CCCC1 29.2%
COc1ccc(NS(=O)(=O)c2cc(NC(=O)CC(=O)c3ccc([N+](=O)[O-])cc3)ccc2C)cc1 29.7%
Cn1cc(CCNC(=O)Nc2cc(F)ccc2F)c2cccnc21 -16.4%
N#Cc1ccc(-c2cccc(C(F)(F)F)c2)n(Cc2c(F)cccc2Cl)c1=O 17.6%
CCc1nnc(NC(=O)C2CCN(C(=O)c3ccc(F)cc3)CC2)s1 -0.015%
CCc1ccccc1N1C(=O)CN(S(C)(=O)=O)CC1(C)C(=O)NC1CCCCC1 (configuration not stated) 19.9%
c1ccc(-c2nccc(-c3ccc(-n4cncn4)cc3)n2)nc1 23.2%

inhibition, active:
Cc1ccc(CNC(=O)CC(c2ccccc2)c2ccccc2)cc1 34.5%
CCc1ccc(-n2nnc(C(=O)Nc3nnc(CC)s3)c2C)cc1 30.5%
Cc1ccnc(Nc2nc(-c3ccccc3)c3cc(Cl)ccc3n2)n1 82.8%
CSCC[C@H](NC(=O)N1CCn2c1nc1ccccc12)C(=O)NCc1ccc2c(c1)OCO2 43.3%
CN(CCc1ccccc1)c1nccc(N2CCN(C(=O)c3csc(-c4cccnc4)n3)CC2)n1 51.1%
C=C1CC[C@@H]2[C@@]3(C)CCC(=O)C(C)(C)[C@@H]3CC[C@@]2(C)[C@]12Cc1c(c(C)c(C)oc1=O)O2 30.3%
c1ccc(-c2ccc(NCc3ccc4c(c3)OCO4)nn2)cc1 33.6%
CSc1ccccc1NC(=O)c1ccc(N2CCCC2)nn1 77.3%
O=C(CSc1ccc2nnc(-c3ccccc3)n2n1)N1CCCc2ccccc21 51.5%
Cc1ccc(Cn2cc(-c3noc(-c4ccc[nH]4)n3)nn2)cc1 65%
Cc1nnc(OCC(=O)Nc2ccc(OC(F)(F)F)cc2)c2ccccc12 64.8%
Cc1cc(-c2nnc(SCC(=O)Nc3ccc(Br)c(C)c3)n2N)n[nH]1 71.5%
CCc1ccc(-n2c(=O)c3ccccc3n(CC(=O)NCCC3=CCCCC3)c2=O)cc1 41%
COc1cc(Cn2cnc3c([nH]c4ccc(Br)cc43)c2=O)cc(OC)c1 57.3%
O=C(Cn1cc(SCc2cccc(F)c2)c2ccccc21)N1CCCCCC1 35.3%
COc1ccc(CNC(=O)c2[nH]nc3c2CCc2ccccc2-3)cc1 49.8%
CC(C)NC(=O)CN1C(=O)CC(C)Sc2ccc(S(=O)(=O)N3CCCCC3)cc21 (configuration not stated) 86.3%
